The text below walks through data of PubChem BioAssay AID1789 (The Scripps Research Institute Molecular Screening Center, 2009).

The structures appear in SMILES notation. In all, about 290,000 compounds went through this assay and about 2,700 (0.93%) were called active. The entries come from a sample that favours actives as a whole. Unmarked numbers belong to inactive results.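 Rule for the calls: active = inhibition above the screen-wide mean plus 3 SD, computed separately per campaign (cut at about 16% in these data); inactive = the rest.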

The test system of this test is Heat shock protein HSP 90 (rabbit reticulocyte lysate; luciferase refolding). In words: HSP90 inhibitors, primary screen, cell lysate, luminescence (AID 1789).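 Note: 0% = DMSO wells and 100% = 60 µM geldanamycin wells; inhibitors lower the luminescence because luciferase stays unfolded.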 The note with it: 3 h, at 5.6 µM, hits give high values.
The inhibition is the drop in the measured response relative to a control, in per cent. As to `C/C(=N\NC(=O)Cc1ccc(Cl)cc1)c1ccccn1`, the inhibition was 1.95%. With `COc1ccc(-c2cn(-c3ccc(OC)cc3)c(=S)[nH]2)cc1`, the inhibition was 0.9%. To `Cc1ccc(NC(=S)N(CCCN2CCCC2)Cc2cccn2Cc2ccc(Cl)cc2)cc1` belongs 2.82%.

With `CC(C)Nc1ccc(-n2nc3ccccc3[n+]2[O-])cc1`, the inhibition is 20.2% (active). Consider `Clc1ccc(-c2cc(-c3ccccn3)on2)c(Cl)c1`, for which the inhibition was 38.6% (active). For `Cc1nc(-c2ccc([N+](=O)[O-])cc2)c(-c2ccccc2)o1`, the inhibition is 10.2%.

Consider `O=C(Nn1cnc2ccccc2c1=O)c1ccccc1`, for which the inhibition was -3.95%.

With `Cc1sc2nc(COC(=O)C(NC(=O)c3ccc(Cl)cc3Cl)C(C)C)[nH]c(=O)c2c1C` (stereo unspecified), the inhibition is -3.91%. On to `O=C(Nc1nnc(C2CC2)s1)c1ccccn1`, for which the inhibition was 16%. In the case of `COc1ccc(C2=NN(c3nc4ccccc4s3)C(=O)C2)cc1`, the inhibition is 0.61%. As for `COCC1CCN(C(=O)C2CCC(=O)N(Cc3cccc(C(F)(F)F)c3)C2)CC1` (stereo unspecified), the inhibition is 2.25%.

`O=C(COC(=O)/C=C/c1cccs1)NC1CCCCC1`: the inhibition was 1.87%. To `O=C(CN1CCN(C(=O)C2CCCO2)CC1)Nc1c(Cl)cccc1Cl` (stereo unspecified) belongs -1.9%; to `CC(NC(=O)COc1ccccc1)C(=O)NC1=NCCS1` (stereo unspecified), -0.56%. To `Cc1sc2nc(CSCC(=O)Nc3c(Cl)cccc3Cl)[nH]c(=O)c2c1C` belongs 35.8% (active); to `Cc1ccc(/C=N/NC(=S)NC2CCCCC2)o1`, -0.34%.

For the compound `COc1ccc(Nc2ncnc3sc(-c4ccccc4)cc23)c(OC)c1`, the inhibition was -1.63%. To `Cc1cnc(NC(=O)c2ccc(Cl)nc2)s1` belongs -0.28%; to `O=C(OC1CCOC1=O)c1ccc(-c2nc3ccccc3s2)s1` (stereo unspecified), 35.8% (active). For the compound `COc1ccc(C(=O)/C=C/Nc2ccccn2)cc1`, the inhibition was 65.4% (active). For the compound `CSc1nnc2ccc(-c3ccc(C)cc3)nn12`, the inhibition is -5.22%. As to `CC(C)CC[n+]1ccn(C2=C([O-])c3ccccc3C(=O)/C2=N\S(=O)(=O)c2ccccc2)c1`, the inhibition is 6.11%. To `Cc1ccc(C)c(OCc2cc(C(=O)N3CCN(c4cnccn4)CC3)no2)c1` belongs -6.08%. To `O=C(O)c1cccc(N=NN2CCCCCC2)c1` belongs 37.5% (active); to `COc1ccc(C(=O)N[C@H](C(=O)NCc2ccccc2)C(C)C)cc1`, -4.29%; to `Cc1nc2cc3c(cc2s1)OCO3`, 5.26%.
